Measurements taken from PubChem BioAssay (NCATS).
Inconclusive results are not listed. Activity calls are given as the source filed them. Unless noted, calls follow the shape of the dose curve; as a rule, active = well fitted curve in the direction sought with a large enough effect; inconclusive = small, poorly fitted or top-dose-only effect, or another doubt; inactive = no such curve, though single readings can be large; an effect the other way counts as inactive or inconclusive.

Assays:
[1] = AP1 Signaling Pathway (AID 357; active = well fitted curve in either direction with a large enough effect, not every such curve was filed as active;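 also: ME-180 reporter cells stimulated with EGF at its EC50 level; % is scaled to controls: 0 for no effect and ±100 for the full control effect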); settings: ME-180 AP-1-bla reporter, EGF-induced, beta-lactamase ratio, 5 h; at 7.69 µM (top of the series) unless noted
Procedure, shortened: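 Modulation of EGF-driven AP-1 transcription was assessed with a beta-lactamase reporter in ME-180 cells. Compound and EC50 EGF were co-incubated 5 hours at 37 °C before 2.5-hour CCF4 loading at room temperature and dual-emission reading.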

[2] = target: Cytochrome P450 1A2 (Homo sapiens) (UniProt P05177); experiment: p450-cyp1a2 (AID 410; calls by dose curve; also: potency is read from the fitted curve at half-maximal effect;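 as to activity change, negative = inhibition: -100% = full effect of reference inhibitor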)
Cytochrome P450 1A2 (Homo sapiens), sequence (P05177 whole entry, looked up): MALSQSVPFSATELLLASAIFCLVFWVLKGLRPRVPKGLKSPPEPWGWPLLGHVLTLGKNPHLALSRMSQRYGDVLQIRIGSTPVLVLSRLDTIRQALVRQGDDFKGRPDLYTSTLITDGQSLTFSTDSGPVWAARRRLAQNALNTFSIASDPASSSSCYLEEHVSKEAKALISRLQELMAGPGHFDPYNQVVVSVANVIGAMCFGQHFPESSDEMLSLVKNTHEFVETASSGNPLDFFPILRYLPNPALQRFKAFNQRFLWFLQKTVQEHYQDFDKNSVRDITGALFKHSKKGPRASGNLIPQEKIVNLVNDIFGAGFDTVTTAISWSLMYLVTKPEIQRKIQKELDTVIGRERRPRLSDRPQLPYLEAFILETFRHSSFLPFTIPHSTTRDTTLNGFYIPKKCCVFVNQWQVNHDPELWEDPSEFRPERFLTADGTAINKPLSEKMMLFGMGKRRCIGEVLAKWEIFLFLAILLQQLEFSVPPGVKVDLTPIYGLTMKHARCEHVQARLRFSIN
Procedure, shortened: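 Read-out is luminescence from luciferin produced by CYP1A2 demethylation of Luciferin-ME (100uM, at Km). Detection reagent stopped the 60 min NADPH-dependent reaction; signals were normalized to 57 uM furafylline.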

[3] = NFAT Signaling Pathway (AID 444; active = well fitted curve in either direction with a large enough effect, not every such curve was filed as active;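 also: carbachol stimulus at about its EC50 of 1 µM final; % is scaled to controls: 0 for no effect and ±100 for the full control effect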); settings: Jurkat NFAT-bla M1, carbachol, beta-lactamase ratio, 5 h; at 7.69 µM (top of the series) unless noted
Procedure, shortened: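 Read-out: CCF4 FRET ratio (460 nm/530 nm) after 1 h RT dye loading, used for %activity and AC50 from titration series. Cells: Jurkat NFAT-β-lactamase/M1 line, treated with compound plus 1 uM carbachol for 5 h, 37 °C.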

[4] = Stat Signaling Pathway (AID 446; active = well fitted curve in either direction with a large enough effect, not every such curve was filed as active;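 also: ME-180 cervical cancer cells given 40 pM IL-6 alongside compound; SIE-controlled beta-lactamase reporter measured as 460/530 nm FRET emission ratio; % is scaled to controls: 0 for no effect and ±100 for the full control effect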); settings: ME-180 (cervical carcinoma) SIE beta-lactamase reporter, IL-6 stimulated, 5 h; at 7.69 µM (top of the series) unless noted
Procedure, shortened: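 Overnight-plated ME-180 cells bearing a STAT Inducible Element beta-lactamase reporter; 5 h co-exposure to compound and 40 pM IL-6; values normalized to 300 pM IL-6 and 125 nM JAK inhibitor controls.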

[5] = target: Glucocorticoid receptor (Homo sapiens) (UniProt P04150); experiment: GR-GFP Redistribution (AID 450;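 active = compounds whose dose series gives a full or clear partial fitted curve of increased nuclear translocation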; also: potency is read from the fitted curve at half-maximal effect); settings: U2OS GR-GFP nuclear translocation, laser cytometry, 2 h
Glucocorticoid receptor (Homo sapiens), sequence (P04150 whole entry, looked up, the tested form may be a part): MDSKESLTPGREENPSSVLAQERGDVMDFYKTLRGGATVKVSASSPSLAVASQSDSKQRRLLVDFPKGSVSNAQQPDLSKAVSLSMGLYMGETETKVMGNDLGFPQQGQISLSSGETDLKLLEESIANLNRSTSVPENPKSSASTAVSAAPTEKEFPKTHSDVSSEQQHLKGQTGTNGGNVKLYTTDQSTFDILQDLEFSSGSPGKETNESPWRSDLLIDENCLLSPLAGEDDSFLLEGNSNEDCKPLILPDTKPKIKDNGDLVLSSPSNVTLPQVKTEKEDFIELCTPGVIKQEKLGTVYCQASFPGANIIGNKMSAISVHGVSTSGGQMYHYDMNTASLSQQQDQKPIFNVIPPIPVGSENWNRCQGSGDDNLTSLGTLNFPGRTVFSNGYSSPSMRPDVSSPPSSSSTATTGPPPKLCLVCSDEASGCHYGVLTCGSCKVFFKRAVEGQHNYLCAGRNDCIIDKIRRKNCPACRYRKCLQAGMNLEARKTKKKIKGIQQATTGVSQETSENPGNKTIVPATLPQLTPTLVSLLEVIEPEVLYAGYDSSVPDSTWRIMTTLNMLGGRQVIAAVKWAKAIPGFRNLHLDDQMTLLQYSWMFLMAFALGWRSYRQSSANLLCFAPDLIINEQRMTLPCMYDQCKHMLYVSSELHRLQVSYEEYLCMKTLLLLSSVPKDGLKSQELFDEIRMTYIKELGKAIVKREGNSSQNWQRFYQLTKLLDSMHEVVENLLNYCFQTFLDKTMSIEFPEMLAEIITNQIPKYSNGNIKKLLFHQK

[6] = target: Glucocorticoid receptor (Homo sapiens) (UniProt P04150); experiment: GR-EFC Redistribution (AID 451; calls by dose curve; also: potency is read from the fitted curve at half-maximal effect); settings: CHO-K1 GR-EFC translocation, beta-gal luminescence, 2 h
Procedure, shortened: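 Translocation of GR-ED fusion to nuclear EA restores b-gal, read by luminescence after 1 h room-temperature detection. Engineered CHO-K1 biosensor cells, 1,000/well, exposed 2 h at 37 C to titrations up to 46 uM final.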

[7] = target: Mitogen-activated protein kinase 10 (Mus musculus) (UniProt Q61831); experiment: JNK3 AlphaScreen Assay (AID 530; active = well fitted curve in either direction with a large enough effect, not every such curve was filed as active;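 also: kinase came from lysate of stimulated human HepG2 cells; signal reports phosphorylation of biotinylated GST-cJun 1-79 at Ser73 with 10 µM ATP; % is scaled to controls: 0 for no effect and ±100 for the full control effect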)
Procedure, shortened: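 Kinase buffer: 20 mM Tris-HCl pH 7.6, 10 mM MgCl2, 1 mM DTT, 0.1 mM Na3VO4, 0.01% Tween-20; ATP 10 uM. Substrate biotin-GST-cJun(1-79), enzyme from activated HepG2 lysates. Detection by Ser73 phospho-antibody AlphaScreen.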

[8] = target: 3',5'-cyclic-AMP phosphodiesterase 4B (Homo sapiens) (UniProt Q07343); experiment: qHTS Assay for Inhibitors of PDE-IV (AID 607; active = well fitted activation curve with a large enough effect in the main read-out, with a control signal flat, not every such curve was filed as active; also: % of control where 0% means no effect)
3',5'-cyclic-AMP phosphodiesterase 4B (Homo sapiens), sequence (Q07343 whole entry, looked up): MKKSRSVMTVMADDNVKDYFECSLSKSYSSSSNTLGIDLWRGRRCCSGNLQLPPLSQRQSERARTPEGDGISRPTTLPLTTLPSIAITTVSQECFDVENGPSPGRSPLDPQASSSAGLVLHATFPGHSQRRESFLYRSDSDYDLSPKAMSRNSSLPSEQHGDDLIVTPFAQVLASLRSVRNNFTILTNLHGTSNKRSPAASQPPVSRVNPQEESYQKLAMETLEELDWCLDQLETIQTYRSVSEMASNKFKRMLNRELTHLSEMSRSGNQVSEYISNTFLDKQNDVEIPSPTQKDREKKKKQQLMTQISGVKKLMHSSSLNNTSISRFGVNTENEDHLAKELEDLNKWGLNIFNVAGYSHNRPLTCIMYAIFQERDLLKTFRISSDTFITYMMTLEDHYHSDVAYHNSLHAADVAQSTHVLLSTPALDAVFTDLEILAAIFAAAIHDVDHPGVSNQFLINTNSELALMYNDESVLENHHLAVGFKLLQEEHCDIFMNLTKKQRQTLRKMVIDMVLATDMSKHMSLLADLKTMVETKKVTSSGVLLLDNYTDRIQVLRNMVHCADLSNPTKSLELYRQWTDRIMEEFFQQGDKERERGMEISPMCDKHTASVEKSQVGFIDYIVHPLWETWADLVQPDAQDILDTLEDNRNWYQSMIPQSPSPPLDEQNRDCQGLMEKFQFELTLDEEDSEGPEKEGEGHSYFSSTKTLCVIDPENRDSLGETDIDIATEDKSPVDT
Procedure, shortened: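 Live HEK293 cells with a modified cyclic nucleotide-gated (CNG) channel report intracellular cAMP via membrane-potential dye fluorescence (ex 535/em 590 nm). Endogenous PDE-IV was targeted. Compounds were tested at up to 22.9 uM final; RO 20-1724 100 uM served as control.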

[9] = target: Cytochrome P450 3A4 (Homo sapiens) (UniProt P08684); experiment: qHTS Assay for Inhibitors and Substrates of Cytochrome P450 3A4 (AID 884); also: potency is read from the fitted curve at half-maximal effect; nearly all actives have a fitted effect of over 50% in size
Cytochrome P450 3A4 (Homo sapiens), sequence (P08684 whole entry, looked up): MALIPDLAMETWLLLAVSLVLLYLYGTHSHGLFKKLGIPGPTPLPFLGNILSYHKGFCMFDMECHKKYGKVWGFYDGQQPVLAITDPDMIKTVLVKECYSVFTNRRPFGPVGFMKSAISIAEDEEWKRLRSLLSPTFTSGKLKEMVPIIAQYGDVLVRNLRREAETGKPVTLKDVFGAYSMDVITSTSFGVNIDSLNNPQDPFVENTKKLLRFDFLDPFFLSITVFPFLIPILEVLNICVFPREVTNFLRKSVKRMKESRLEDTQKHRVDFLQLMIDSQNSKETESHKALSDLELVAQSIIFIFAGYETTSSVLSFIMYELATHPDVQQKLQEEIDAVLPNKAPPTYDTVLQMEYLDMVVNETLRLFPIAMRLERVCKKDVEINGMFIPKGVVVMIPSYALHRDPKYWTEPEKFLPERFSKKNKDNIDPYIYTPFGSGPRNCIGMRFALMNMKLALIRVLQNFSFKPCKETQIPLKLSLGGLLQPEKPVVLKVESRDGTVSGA
Procedure, shortened: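 Luminescent readout of luciferin produced by CYP3A4 (20 nM) dealkylation of Luciferin-PPXE, 25 uM (its KM). NADPH-driven reaction ran 60 min at RT after 10 min compound preincubation; data scaled to 57 uM ketoconazole as 100% inhibition.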

[10] = target: Cytochrome P450 3A4 (Homo sapiens) (UniProt P08684); experiment: qHTS Assay for Activators of Cytochrome P450 3A4 (AID 885); also: nearly all actives have a fitted effect of over 65% in size
Procedure, shortened: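 Using 20nM recombinant human CYP3A4 in potassium phosphate (200mM), substrate Luciferin-PPXE at 25uM, luminescent luciferin detection followed a 60-min RT NADPH reaction; data scaled to 57 uM ketoconazole.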

[11] = qHTS Assay for Lipid Storage Modulators (AID 1519; calls by dose curve); settings: Drosophila S3 cells, BODIPY lipid droplet/cell ratio, laser cytometry, cells loaded with oleic acid; for activity change, negative = inhibition: at 57.5 µM (top of the series)
Procedure, shortened: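 Cells seeded at 5,000 per well were treated with compounds over a concentration series and loaded with oleic acid (400 uM, as added). Lipid droplet fluorescence (488 nm excitation, 500-530 nm channel) was read by laser-scanning cytometry and normalized to 20 uM Triacsin C.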

[12] = target: Dual specificity protein kinase CLK4 (Homo sapiens) (UniProt Q9HAZ1); experiment: qHTS Assay for Inhibitors of CDC-like Kinase 4 (ADP-Glo Assay) (AID 1771); also: nearly all actives have a fitted effect of over 70% in size; also: potency is read from the fitted curve at half-maximal effect
Dual specificity protein kinase CLK4 (Homo sapiens), sequence (Q9HAZ1 whole entry, looked up): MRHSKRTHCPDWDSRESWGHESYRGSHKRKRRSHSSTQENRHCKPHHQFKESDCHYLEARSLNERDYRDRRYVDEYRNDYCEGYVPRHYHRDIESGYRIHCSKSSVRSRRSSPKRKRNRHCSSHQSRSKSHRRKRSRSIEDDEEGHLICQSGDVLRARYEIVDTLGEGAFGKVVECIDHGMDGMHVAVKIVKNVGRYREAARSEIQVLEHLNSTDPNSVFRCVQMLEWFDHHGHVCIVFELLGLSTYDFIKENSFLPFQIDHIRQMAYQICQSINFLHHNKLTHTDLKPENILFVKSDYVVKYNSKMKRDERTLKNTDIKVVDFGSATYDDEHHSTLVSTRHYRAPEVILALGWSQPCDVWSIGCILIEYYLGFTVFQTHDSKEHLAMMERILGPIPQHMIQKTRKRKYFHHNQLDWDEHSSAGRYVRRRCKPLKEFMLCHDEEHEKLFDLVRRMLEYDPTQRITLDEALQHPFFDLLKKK
Procedure, shortened: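 In this ADP-Glo format, 1 uM ATP and 100 uM RS peptide served as substrates for 25 nM Clk4 in Mg2+/EGTA/DTT/Triton buffer; reactions ran 1 hr at room temperature before luminescent ADP quantification.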

[13] = target: Dual specificity protein kinase CLK4 (Homo sapiens) (UniProt Q9HAZ1); experiment: qHTS Assay for Inhibitors of CDC-like Kinase 4 (ADP-FP Assay) (AID 1795); also: nearly all actives have a fitted effect of over 60% in size; also: potency is read from the fitted curve at half-maximal effect
Procedure, shortened: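 Recombinant Clk4 (6.25 nM) phosphorylated 100 uM RS repeat peptide with 1 uM ATP in 25 mM Tris pH 7.5, 10 mM MgCl2, 0.5 mM EGTA, 2.5 mM DTT, 0.01% Triton X-100 for 1 h. ADP was detected by Transcreener ADP2 competitive fluorescence polarization after 30 min at room temperature.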

[14] = Primary qHTS for small molecule stabilizers of the endoplasmic reticulum resident proteome: Secreted ER Calcium Modulated Protein (SERCaMP) assay (AID 1508630); also: % is scaled to controls: 0 for no effect and ±100 for the full control effect
Procedure, shortened: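 The SH-SY5Y reporter protocol was run at 3 concentrations up to 38.3 uM (primary) or 11 concentrations (follow-up): 16 h compound, 100 nM thapsigargin for 4 h, then extracellular luciferase luminescence.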

[15] = target: Lysosomal acid glucosylceramidase (Homo sapiens) (UniProt P04062); experiment: Glucocerebrosidase-p2 (AID 348; in the data active = potency below about 10 µM; also: potency is read from the fitted curve at half-maximal effect); settings: purified GBA, blue fluorogenic substrate, 40 min
Lysosomal acid glucosylceramidase (Homo sapiens), sequence (P04062 whole entry, looked up): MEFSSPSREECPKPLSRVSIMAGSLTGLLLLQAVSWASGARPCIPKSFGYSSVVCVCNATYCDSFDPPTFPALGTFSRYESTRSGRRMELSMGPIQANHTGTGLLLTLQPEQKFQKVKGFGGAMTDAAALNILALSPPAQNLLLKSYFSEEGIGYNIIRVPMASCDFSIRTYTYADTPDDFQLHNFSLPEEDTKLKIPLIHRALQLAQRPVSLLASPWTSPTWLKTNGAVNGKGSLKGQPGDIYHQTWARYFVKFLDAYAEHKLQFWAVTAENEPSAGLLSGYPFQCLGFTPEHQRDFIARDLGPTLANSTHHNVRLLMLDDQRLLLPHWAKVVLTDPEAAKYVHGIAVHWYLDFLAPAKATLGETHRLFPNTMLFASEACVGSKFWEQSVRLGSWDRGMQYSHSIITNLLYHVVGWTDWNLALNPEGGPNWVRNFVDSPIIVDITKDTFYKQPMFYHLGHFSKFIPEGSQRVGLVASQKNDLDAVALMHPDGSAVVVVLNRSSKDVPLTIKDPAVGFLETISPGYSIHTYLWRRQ
Procedure, shortened: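 Normal human glucocerebrosidase (0.2 nM) with blue fluorogenic substrate (80 uM final) in citrate/phosphate pH 5.9 with 10mM sodium taurocholate, 0.01% tween-20; 40 min RT, NaOH/glycine stop; fluorescence Ex 365/Em 440; AC50 from a titration from 0.6 nM upwards.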

[16] = target: Cytochrome P450 2C9 (Homo sapiens) (UniProt P11712); experiment: qHTS Assay for Inhibitors and Substrates of Cytochrome P450 2C9 (AID 883); also: % is scaled to controls: 0 for no effect and ±100 for the full control effect; nearly all actives have a fitted effect of over 60% in size
Cytochrome P450 2C9 (Homo sapiens), sequence (P11712 whole entry, looked up): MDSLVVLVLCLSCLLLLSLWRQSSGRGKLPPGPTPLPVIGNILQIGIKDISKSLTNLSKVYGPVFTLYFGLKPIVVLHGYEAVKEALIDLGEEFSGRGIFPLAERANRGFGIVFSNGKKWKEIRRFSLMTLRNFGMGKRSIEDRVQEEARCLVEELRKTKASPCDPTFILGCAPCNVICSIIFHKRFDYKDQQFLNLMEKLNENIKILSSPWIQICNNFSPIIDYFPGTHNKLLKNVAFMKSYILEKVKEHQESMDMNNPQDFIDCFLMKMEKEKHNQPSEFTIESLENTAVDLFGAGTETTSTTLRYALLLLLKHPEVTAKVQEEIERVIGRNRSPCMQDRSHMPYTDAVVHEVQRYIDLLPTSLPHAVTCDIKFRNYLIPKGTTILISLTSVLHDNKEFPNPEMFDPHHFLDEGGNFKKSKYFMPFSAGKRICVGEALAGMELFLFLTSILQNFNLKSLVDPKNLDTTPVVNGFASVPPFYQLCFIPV
Procedure, shortened: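 Luminescent read-out of deoxyluciferin hydroxylation, normalized to 57uM sulphaphenazole (AC100). Reaction: 10nM enzyme, 100uM Luciferin-H (equal to KM), 25mM KPO4, 10 min compound preincubation, then 60 min with NADPH regeneration, both at 37C.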

[17] = target: Ubiquitin carboxyl-terminal hydrolase 1 (Homo sapiens) (UniProt O94782); experiment: Inhibitors of USP1/UAF1: Pilot qHTS (AID 504865);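 also: rhodamine fluorescence freed from ubiquitin-rhodamine substrate followed over time; top concentration of the series differs between compounds; % is scaled to controls: 0 for no effect and ±100 for the full control effect; nearly all actives have a fitted effect of over 35% in size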
Ubiquitin carboxyl-terminal hydrolase 1 (Homo sapiens), sequence (O94782 whole entry, looked up): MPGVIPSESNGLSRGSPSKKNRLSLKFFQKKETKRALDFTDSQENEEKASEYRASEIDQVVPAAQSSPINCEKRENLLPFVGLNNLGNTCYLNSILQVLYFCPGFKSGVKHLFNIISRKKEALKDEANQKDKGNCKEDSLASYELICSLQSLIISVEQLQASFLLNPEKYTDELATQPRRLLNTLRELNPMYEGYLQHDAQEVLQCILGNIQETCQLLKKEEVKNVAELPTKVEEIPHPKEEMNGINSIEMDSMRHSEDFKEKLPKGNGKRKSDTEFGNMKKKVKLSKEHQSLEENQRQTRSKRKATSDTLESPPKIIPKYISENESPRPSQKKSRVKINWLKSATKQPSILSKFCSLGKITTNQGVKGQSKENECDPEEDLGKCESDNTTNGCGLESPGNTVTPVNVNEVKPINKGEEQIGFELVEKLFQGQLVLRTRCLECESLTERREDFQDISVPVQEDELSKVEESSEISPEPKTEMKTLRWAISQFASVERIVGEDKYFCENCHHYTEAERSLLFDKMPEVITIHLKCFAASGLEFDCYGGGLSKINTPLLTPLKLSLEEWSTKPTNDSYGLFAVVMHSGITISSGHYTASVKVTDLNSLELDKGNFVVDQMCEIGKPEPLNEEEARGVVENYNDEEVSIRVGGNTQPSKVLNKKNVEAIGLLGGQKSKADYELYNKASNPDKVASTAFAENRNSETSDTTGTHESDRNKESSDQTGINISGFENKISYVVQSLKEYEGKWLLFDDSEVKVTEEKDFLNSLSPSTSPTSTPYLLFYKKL
Procedure, shortened: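 USP1/UAF1 complex at 1 nM preincubated 15 min at room temperature with compound, then Ub-Rho substrate added at 150 nM final. Fluorescence (480/540 nm) read kinetically in 50 mM HEPES pH 7.8, 0.5 mM EDTA, 1 mM TCEP, 0.1 mg/ml BSA, 0.01% Tween-20.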

[18] = measured here: cell count channel max response
[19] = measured here: lipid channel max response

Structure (SMILES)	activity change, negative = inhibition [1]	Potency [2]	activity change, negative = inhibition [3]	activity, negative = inhibition [4]	Potency [5]	Potency [6]	outcome [7]	Potency [8]	Potency [9]	Potency [10]	activity change, negative = inhibition [11]	max response [11, 18] [%]	max response [11, 19] [%]	Potency [12]	Potency [13]	Potency [14]	Potency [15]	Potency [16]	Potency [17]
CS(=O)(=O)Nc1cccc(-c2cncnc2Nc2ccc(F)cc2)c1	-19.4% (inactive)	5.01 µM (active)	26% (inactive)	13.7% (inactive)	> 46 µM (inactive)	> 46 µM (inactive)	inactive	inactive	0.316 µM (active)	inactive	8.07% (inactive)	21.9	26.3	31.6 µM (active)	inactive	inactive	–	–	–
CN1CCN(c2ncc3nc(-c4cc(F)cc(F)c4)c(=O)n(C)c3n2)CC1	11.2% (inactive)	5.01 µM (active)	5.17% (inactive)	12.7% (inactive)	> 9.22 µM (inactive)	> 46 µM (inactive)	inactive	inactive	–	–	4.65% (inactive)	14.2	19.8	inactive	inactive	inactive	> 11.4 µM (inactive)	inactive	inactive
COc1ccc(-n2c(=O)cnc3cnc(N(C)C)nc32)cc1	-17.5% (inactive)	5.01 µM (active)	15.7% (inactive)	-7.93% (inactive)	> 9.22 µM (inactive)	> 46 µM (inactive)	inactive	inactive	–	inactive	5.53% (inactive)	17.5	21.2	12.6 µM (active)	11.2 µM (active)	inactive	–	–	inactive
O=c1cnc2cnc(Nc3ccccc3)nc2n1Cc1cccs1	–	1 µM (active)	–	–	> 9.22 µM (inactive)	> 46 µM (inactive)	inactive	–	–	inactive	1.01% (inactive)	12.8	12.5	2 µM (active)	–	inactive	> 11.4 µM (inactive)	–	inactive
COc1cccc(-c2cncnc2NC2CCNCC2)c1	-6.98% (inactive)	inactive	9.29% (inactive)	13.9% (inactive)	> 46 µM (inactive)	–	inactive	inactive	–	–	2.06% (inactive)	12.6	15.6	inactive	inactive	inactive	> 11.4 µM (inactive)	–	inactive
